Measured values from PubChem BioAssay AID1903 (Southern Research Specialized Biocontainment Screening …, 2009).
In all, about 310,000 compounds went through this assay and about 1,200 (0.39%) were called active. The rule behind the calls is not given here. These entries were drawn from the full list. Results with a measured potency or affinity are listed apart.

Target: Large T antigen (Simian virus 40) (UniProt P03070)
Assay: TAg ATPase/helicase activity blockers – biochemical (AID 1903)
Conditions: SV40 large T antigen ATPase/helicase inhibition assay; at 20 µM; stronger effect = higher value

Sequence of Large T antigen (Simian virus 40) (P03070 whole entry, looked up): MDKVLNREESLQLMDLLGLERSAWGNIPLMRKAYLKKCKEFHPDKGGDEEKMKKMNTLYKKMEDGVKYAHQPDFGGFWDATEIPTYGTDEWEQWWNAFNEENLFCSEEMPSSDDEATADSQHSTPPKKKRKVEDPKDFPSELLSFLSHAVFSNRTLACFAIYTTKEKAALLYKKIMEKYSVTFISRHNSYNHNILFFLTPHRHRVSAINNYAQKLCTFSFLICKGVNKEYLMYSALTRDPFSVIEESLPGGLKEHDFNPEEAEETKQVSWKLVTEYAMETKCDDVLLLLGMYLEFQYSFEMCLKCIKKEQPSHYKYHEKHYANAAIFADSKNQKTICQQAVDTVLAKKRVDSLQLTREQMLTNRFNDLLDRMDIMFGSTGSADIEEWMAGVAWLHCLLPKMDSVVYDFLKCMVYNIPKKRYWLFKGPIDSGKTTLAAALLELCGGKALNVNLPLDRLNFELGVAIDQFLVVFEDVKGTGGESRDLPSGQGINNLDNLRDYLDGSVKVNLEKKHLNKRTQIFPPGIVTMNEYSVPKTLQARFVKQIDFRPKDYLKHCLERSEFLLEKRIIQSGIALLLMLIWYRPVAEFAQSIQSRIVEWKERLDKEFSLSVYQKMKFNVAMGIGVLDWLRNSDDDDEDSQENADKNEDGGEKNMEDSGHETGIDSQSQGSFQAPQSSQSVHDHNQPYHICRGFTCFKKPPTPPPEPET

inhibition, inactive:
COc1ccc(CCNC(=O)CN(C)S(=O)(=O)c2ccc(Br)s2)cc1OC -4.17%
Cc1c(Cc2ccccc2)c(=O)oc2c(C)c(OCc3nn[nH]n3)ccc12 11.2%
CCN1CCc2c(OCC(=O)Nc3ccc4c(c3)OCCO4)cccc2C1=O 1.06%
Cc1cc(C)c(S(=O)(=O)c2ccc(Cl)cc2)c(=O)[nH]1 7.48%
CCOc1ccc(-c2[nH]nc3c2C(c2ccc4c(c2)OCO4)C(C#N)=C(N)O3)cc1OC (stereo not drawn) 17%
O=C(CN(c1ccccc1Cl)S(=O)(=O)c1ccccc1)N/N=C/c1ccccc1C(=O)O 9.75%
CC(=O)N1CCN(CC(=O)Nc2sccc2C#N)CC1 4.43%
CCOc1ccccc1NC(=O)C1CC2CCCC(C1)C2=O (stereo not drawn) 14.6%
CCc1ccccc1NC(=O)Cn1c(=O)n(-c2ccc(CC(=O)NCC3CCCO3)cc2)c(=O)c2ccccc21 (stereo not drawn) 23.2%
CN(C)Cc1c(O)ccc2c(=O)c(-c3ccc(Cl)cc3)coc12 2.49%
O=c1cc(-c2ccc([N+](=O)[O-])cc2)c2ccc(O)cc2o1 9.32%
COc1ccc(-n2cnnc2SCCC#N)cc1 2.92%
COc1cc(CNCCCN2CCOCC2)ccc1OCC(=O)NC(C)(C)C -1.04%
COc1cc(CNC(C)(C)C)ccc1OCC(=O)NC(C)(C)C 12.2%
CCOc1cc(CNc2ccc(N3CCCCC3)cc2)cc(Br)c1OCC(=O)NC(C)(C)C 19.5%
COc1cc(CNc2ccc(N3CCOCC3)c(C(=O)O)c2)ccc1OCC(N)=O 14%
COc1cc(CNCCN2CCOCC2)ccc1OCC(=O)NC(C)(C)C 3.18%
CCOc1cc(CNc2ccc3c(c2)OCCO3)cc(Br)c1OCC(N)=O 32.4%
O=C(c1cc2ccccc2o1)n1nnc2ccccc21 3.13%
CC(C)(C)NS(=O)(=O)c1cc(C(=O)Nc2sccc2C#N)ccc1Cl 8.52%
COc1cc(NC(=O)C2CCCN(S(=O)(=O)c3ccc4c(c3)oc(=O)n4C)C2)cc(OC)c1 (stereo not drawn) 1.24%
O=C(O)CSCC(=O)N1CCN(c2nc3cc(Cl)ccc3s2)CC1 8.15%
C=CCNC(=O)c1ccccc1NS(=O)(=O)c1ccccc1 4.06%
CCN(CC)CCNC(=O)c1cn(-c2ccccc2)nc1-c1cccs1 12.7%
Nc1nc(-c2ccc(-n3nncc3-c3ccco3)cc2)cs1 13.1%
c1ccc(-c2nc(-c3ccco3)cs2)nc1 23.7%
c1coc(-c2nc3ccccc3nc2-c2ccco2)c1 50.2%
c1coc(-c2nnc(-c3ccco3)nn2)c1 63.8%
Oc1ccccc1-c1csc(-c2ccccc2)n1 6.78%
COc1ccc(-c2csc(C)n2)cc1Br 10.3%
Cc1nc(-c2ccccc2)cs1 12.6%
COc1ccc(-c2csc(-c3ccc(O)cc3)n2)cc1 21%
COc1ccc(-c2csc(C)n2)cc1OC 2.09%
COc1ccc(-c2csc(C)n2)cc1 13.6%
O=C1Nc2ccc(Br)cc2C1(O)c1ccc(F)cc1 (stereo not drawn) 5.56%
COc1ccc(F)cc1C(=O)C1CCCN(Cc2c(C)n(C)n(-c3ccccc3)c2=O)C1 (stereo not drawn) 25.2%
COc1ccc(C(=O)NC2CCCCC2)cc1S(=O)(=O)N1CCOCC1 1.05%
CC(OC(=O)c1cccc(Cl)c1)C(=O)NC1CCCCC1C (stereo not drawn) 27.1%
Nc1nnc(SCC(=O)N2CCCCC2)s1 -7.45%
COc1ccc(-n2nc3cc(C)c(N)cc3n2)cc1Cl -6.4%
O=C(CN(Cc1ccccc1)C(=O)c1csnn1)NCc1ccccc1 7.5%
Cc1nc2ccc(NC(=O)c3ccc([N+](=O)[O-])cc3[N+](=O)[O-])cc2s1 8.68%
Cc1nc2ccc(NC(=O)c3ccc(Cl)c([N+](=O)[O-])c3)cc2s1 6.3%
COc1ccccc1C(NC(C)=O)c1cc(Cl)c2cccnc2c1O (stereo not drawn) 3.72%
CCOc1ccc(C(Nc2cccnc2)c2cc(Cl)c3cccnc3c2O)cc1 (stereo not drawn) 15.7%
CCOC(=O)C1(Cc2ccccc2C)CCCN(S(=O)(=O)CC)C1 (stereo not drawn) 6.84%
Cc1cc(C)c(C)c(S(=O)(=O)Nc2ccc(O)cc2)c1C 30.2%
Cc1ccc(C)c(S(=O)(=O)Nc2ccc(C(N)=O)cc2)c1 20.6%
Cc1cc(C)c(S(=O)(=O)Nc2ccc(O)cc2)cc1C 48.1%
Cc1cc(C)c(S(=O)(=O)Nc2ccc(O)cc2)c(C)c1 29.1%
COCCOc1cc(N(CC(=O)N(C)C)S(=O)(=O)c2ccccc2)c(Cl)cc1Cl -5.2%
Cc1cc(C)c2c(=O)[nH]n(C3CCOC(C)(C)C3)c2n1 (stereo not drawn) 13.4%
O=C(Nc1ccccc1C(=O)Nc1nnc(C(F)(F)F)s1)c1ccccc1Cl 10.1%
CNC(=O)c1cc(S(=O)(=O)NCc2ccncc2)ccc1OC 11.8%
COc1ccccc1S(=O)(=O)CC(O)COc1ccc(F)cc1Cl (stereo not drawn) 4.29%
COc1ccc(/C=C/C(=O)C2CC2)cc1COc1c(C)cccc1C 7.52%
COC(=O)CC1SC(=O)NC1=Nc1ccc(C)cc1 (stereo not drawn) 0.63%
COC(=O)CC1SC(=O)NC1=Nc1ccc(OC)cc1 (stereo not drawn) 3.46%
Cc1cc(S(=O)(=O)NCc2ccccc2)ccc1OCC(=O)NCc1cccnc1 8.52%
O=C(COc1ccccc1Br)Nc1ccc2c(c1)OCCCO2 8.78%
CCOc1ccc(N2C(=O)CC(Sc3n[nH]c(-c4ccccc4)n3)C2=O)cc1 (stereo not drawn) 33.8%
COc1ccc(N2C(=O)CC(Sc3n[nH]c(-c4ccc(C)cc4)n3)C2=O)cc1 (stereo not drawn) 28.9%
Cc1nc2ccccc2n1CC(=O)NCCN1CCOCC1 21.1%
